# This is a sample that favours compounds with a hit; in the whole collection about 3.1% have one here.
# TSHR antag: blocks TSH signaling through the human TSH receptor; TSHR-expressing cells, TSH-stimulated cAMP HTRF, 2 h; stronger effect = lower value; P16473; AID 504810; activity change, negative = inhibition, % at 11.5 µM; actives 0.2% (n = 330,000);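 active = activity change below a set negative limit, meaning inhibition stronger than a set level, cut at about -70% in these data; inconclusive = activity change between two set negative limits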; note: % is set by controls: 0 for no effect and ±100 for the full control effect
#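 TSHR-expressing cells, 200/well, pre-treated with compound, then stimulated with EC80 TSH (4nM final) for 2 hours at 37 deg C. cAMP measured by competitive HTRF: anti-cAMP cryptate antibody in lysis buffer plus cAMP-d2, read after 30 minutes at room temperature.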
# VDR inh: vitamin D3 receptor (human) inhibition; VDR-SRC2-3 peptide fluorescence polarization, 2 h; P11473; Potency, µM, for inactives: max response, negative = inhibition, most hits filed as inhibitors; AID 504847; actives 0.93% (n = 400,000); note: potency is the fitted concentration of half-maximal effect; % is set by controls: 0 for no effect and ±100 for the full control effect
#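 Compounds are added to VDR with labelled SRC2-3 coactivator peptide and held 2 h at room temperature. Inhibition of the VDR–peptide interaction is then read as a change in fluorescence polarization.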
# uPA generation: cell surface uPA generation inhibition; cell surface uPA generation assay, qHTS; Potency, µM (titrated, usually from 38.3 µM), for inactives: at the highest dose activity change, negative = inhibition, hits mostly inhibitors; actives 0.31% (n = 330,000); active = well fitted inhibition curve with a large enough effect; inconclusive = small, poorly fitted or top-dose-only effect; inactive = no such curve, though single readings can be large or run the other way; tested in mouse RAW 264.7 cells; note: potency is the fitted concentration of half-maximal effect; % is set by controls: 0 for no effect and ±100 for the full control effect; nearly all actives have a fitted effect of over 55% in size
# TSG101-PTAP inh: blocks PTAP/TSG101 interaction to inhibit HIV-1 budding; Fluorescence polarization, FITC-PTAP peptide / Tsg101 binding; Potency, µM (doses to about 115 µM), without a hit: top-dose activity change, negative = inhibition, actives largely listed as inhibitors; 340,000 tested, under 10 active; Q99816; active = well fitted inhibition curve with a large enough effect in the main read-out, with a control signal flat, not every such curve was filed as active; inconclusive = small, poorly fitted or top-dose-only effect, or effect the other way, or a change in a side signal; inactive = no such curve, though single readings can be large or run the other way; note: potency is the fitted concentration of half-maximal effect; % of control where 0% means no effect
#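 FP read-out: FITC-PTAP peptide, 50 nM final, binding Tsg101 binding domain, 10 uM final; 20 min, r.t.; 10 mM HEPES pH 7.5, 0.15 M NaCl, 0.01% Tween 20, 3 mM EDTA, 0.1 mM TCEP.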
# PLK1 PBD inh: inhibitors of human PLK1 polo-box domain binding | AID 720504 | actives 2.8% (n = 360,000) | Potency, µM, inactives show max response, negative = inhibition, hits mostly inhibitors | P53350 | Plk1 PBD binding of FITC phosphopeptide, fluorescence polarization; note: potency is the fitted concentration of half-maximal effect; series mostly up to about 57 µM; % is set by controls: 0 for no effect and ±100 for the full control effect; nearly all actives have a fitted effect of over 65% in size
# Target sequence (P53350 whole entry, looked up, the tested form may be a part): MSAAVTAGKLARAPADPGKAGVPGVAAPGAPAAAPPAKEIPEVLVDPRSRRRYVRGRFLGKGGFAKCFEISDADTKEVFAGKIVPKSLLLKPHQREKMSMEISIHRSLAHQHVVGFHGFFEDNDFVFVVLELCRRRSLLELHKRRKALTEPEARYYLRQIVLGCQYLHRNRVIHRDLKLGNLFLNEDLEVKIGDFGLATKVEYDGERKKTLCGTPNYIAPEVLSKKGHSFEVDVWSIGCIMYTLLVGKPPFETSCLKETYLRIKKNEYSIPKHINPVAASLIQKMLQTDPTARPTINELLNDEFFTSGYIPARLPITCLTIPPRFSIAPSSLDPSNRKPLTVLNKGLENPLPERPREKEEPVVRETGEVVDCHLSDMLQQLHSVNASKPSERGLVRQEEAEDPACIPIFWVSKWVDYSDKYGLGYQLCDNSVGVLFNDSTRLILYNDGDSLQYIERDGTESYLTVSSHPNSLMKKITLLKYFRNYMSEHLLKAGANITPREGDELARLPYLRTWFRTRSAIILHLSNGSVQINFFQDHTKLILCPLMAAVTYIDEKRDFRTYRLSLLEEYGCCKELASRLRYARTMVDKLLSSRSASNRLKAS
# Starred values were filed as active, the others as inactive; ? = inconclusive; nt = no result shown; ! = repeats disagree. Unless noted, calls come from the whole dose curve; as a rule, active = well fitted curve in the direction sought with a large enough effect; inconclusive = small, poorly fitted or top-dose-only effect, or another doubt; inactive = no such curve, though single readings can be large; an effect the other way counts as inactive or inconclusive.
SMILES,TSHR antag,VDR inh,uPA generation,TSG101-PTAP inh,PLK1 PBD inh
c1ccc(CNc2nc(NCc3ccco3)nc(N3CCOCC3)n2)cc1,0,-7%,10%,-1%,30µM*
COc1ccc(C(c2nnnn2Cc2cccs2)N2CCN(c3ccc(F)cc3)CC2)cc1OC (stereo not drawn),-41,-27%,-1%,-2%,21µM*
O=C(CCC(=O)OCc1ccc(Br)cc1)Nc1ccccc1,-3,?,10%,0%,27µM*
O=C1CN(c2ccccc2F)C(=O)CN1c1ccccc1F,4,-10%,-1%,-7%,-5%
COc1cccc(/C(C)=N/Nc2ccc(S(=O)(=O)N3CCCCC3)cn2)c1,-5,10%,-21%,0%,-1%
Cc1cc(C(=O)OCC(=O)Nc2ccc(F)c(F)c2F)c(C)o1,0,79µM*,-2%,-2%,?
Cc1cc(N2CCN(C)CC2)ccc1NC(=O)c1cccc(S(=O)(=O)N2CCc3ccccc3C2)c1,14,-6%,-9%,-3%,-3%
Cc1cccc(C(=O)Nc2scc(-c3ccc(Br)cc3)c2C(=O)O)c1,nt,-5%,-5%,-2%,30µM*
O=c1oc2c(O)cccc2cc1-c1nc2ccccc2[nH]1,9,-15%,-15%,?,1.9µM*
c1ccc(CNc2nc(-c3cccnc3)nc3ccccc23)cc1,3,18µM*!,-9%,-11%,-8%
Cc1cccc(Nc2nc3ccccc3s2)c1C,-10,-16%,-12%,-1%,-10%
COc1ccc(C2=NN(c3nc(-c4ccccc4)c(CC(=O)O)s3)C(c3ccco3)C2)cc1 (stereo not drawn),-12,-18%,-2%,-6%,11µM*
CC(C)(C)c1ccc2c(c1)C(=O)c1ccccc1C2=O,-1,-23%,-12%,1%,2%
Cn1c(N)c(Sc2ccccc2[N+](=O)[O-])c(=O)n(C)c1=O,-112*,11%,-1%,-10%,-25%
COc1ccc(C(=O)C(CN2CCOCC2)c2ccccc2)cc1 (stereo not drawn),-8,-10%,?,0%,-4%
CC(=O)N1CCN(C(=S)c2ccc(N(C)C)cc2)CC1,14,-13%,6%,-1%,21µM*
O=C(CSC1=NCCS1)c1ccc(Cl)cc1,13,79µM*,2%,0%,?
O=C(/C=C/c1ccc(Cl)cc1)Nc1ccc(N2CCOCC2)cc1,6,?,2%,0%,24µM*
CC1=NN(c2ccccc2)C(=O)/C1=C/c1cccc(C)c1,1,50µM*,2%,1%,2.1µM*
O=C(Cn1sc2ccccc2c1=O)Nc1ccc(Br)cc1,nt,nt,nt,nt,3µM*
O=C(NCCc1cccc(F)c1)C1CCN(S(=O)(=O)c2ccc(F)cc2)CC1,-20,-2%,-28%,-1%,-2%
CCC(C)C(NC(=O)c1ccccc1NC(=O)c1ccco1)C(=O)O (stereo not drawn),-9,-9%,nt,-6%,-5%
COc1ccccc1-c1csc(N2CCC(C(N)=O)CC2)n1,-14,nt,nt,nt,nt
Cc1ccc(/C=N/NC(=O)CN2CCN(S(=O)(=O)c3ccc(Br)cc3)CC2)s1,4,-10%,-4%,0%,-7%
CCOc1ccc2nc(SCC(=O)NCc3ccc(OC)c(OC)c3)[nH]c2c1,5,?,15%,-8%,27µM*
SMILES,TSHR antag,VDR inh,uPA generation,TSG101-PTAP inh,PLK1 PBD inh
O=C(NCC#CCOCc1ccccc1)c1ccccc1,-5,-11%,2%,nt,27µM*
CCc1ccccc1NC(=O)CSc1nc2ccccc2nc1Cc1cccc(OC)c1,nt,3%,nt,nt,nt
Cc1nn(C)c2c1c(-c1ccccc1)cc(=O)n2CC(=O)Nc1ccccc1C(F)(F)F,nt,3%,nt,nt,nt
O=C(c1ccc([N+](=O)[O-])cc1)N1CCSC1c1ccc(Br)cc1 (stereo not drawn),1,-16%,-4%,0%,17µM*
Cc1ccn2c(CC(C)(C)C)c(-c3ccc(F)cc3)nc2c1,nt,nt,nt,nt,3%
Cc1ccc(/C=C/C(=O)Nc2ccccc2C(N)=O)o1,nt,4%,nt,nt,nt
Nc1[nH]n(-c2ccccc2)c(=O)c1N=Nc1ccc2ncsc2c1,0,?,1%,-3%,27µM*
COc1cccc(Nc2nc3ccc(OC)cc3s2)c1,-13,-9%,-2%,-5%,4%
CC(C)(C)c1nc2cc(Cl)c([N+](=O)[O-])cc2o1,-12,79µM*,0%,0%,27µM*
CCNc1nc(NCC)n2c(SCC(=O)Nc3ccc(CC)cc3)nnc2n1,1,50µM*,-7%,6%,6.7µM*
CCOc1ccc(C(=O)NCC(c2ccc3c(c2)OCO3)N2CCOCC2)cc1 (stereo not drawn),nt,-5%,nt,nt,nt
CCOCC(=O)Nc1ccc(S(=O)(=O)NCC2CCCO2)cc1 (stereo not drawn),7,-8%,3%,-1%,-7%
Cc1ccc(-n2cccc2/C=C2\C(=N)N3N=C(c4ccco4)SC3=NC2=O)cc1,-11,5%,10%,-8%,30µM*
CSCC[C@H](NC(=O)N1CCn2c1nc1ccccc12)C(=O)NCc1ccccc1,-4,-11%,0%,-2%,-20%
CCOC(=O)N1CCc2c(sc(NCc3cccc(F)c3)c2C(=O)Nc2ccc(OCC)cc2)C1,nt,-25%,nt,nt,nt
CC[C@H](C)[C@H](NC(=O)[C@@H](NC(=O)[C@@H](NC(=O)[C@H](CCC(=O)O)NC(=O)[C@H](CCC(=O)O)NC(=O)[C@H](CCC(=O)O)NC(=O)[C@H](C)NC(=O)[C@@H](N)CC(C)C)C(C)C)C(C)C)C(=O)N[C@@H](CCCNC(=N)N)C(=O)N[C@@H](CO)C(=O)N[C@@H](C)C(=O)N[C@@H](CC(N)=O)C(=O)N[C@@H](Cc1ccccc1)C(=O)N[C@H](C(=O)N[C@@H](CC(=O)O)C(=O)N[C@@H](CC(N)=O)C(=O)O)[C@@H](C)O,nt,18%,nt,nt,nt
CCS(=O)(=O)C1=NN2C(=N)/C(=C\c3ccc(OS(=O)(=O)c4ccccc4)c(OC)c3)C(=O)N=C2S1,1,nt,nt,nt,nt
CCOC(=O)c1sc(NC(=O)/C=C/c2cnn(CC)c2C)c(C(=O)OCC)c1C,-2,?,nt,-12%,13µM*
CCc1nnc2sc(-c3cc(-c4ccccc4)nc4ccccc34)nn12,-4,-4%,nt,-2%,-7%
COc1ccc(/C=C2\C(=O)ON=C2c2ccccc2)cc1,-8,?,3%,-9%,1.5µM*
CCOC(=O)c1c(-c2ccccc2)csc1NC(=O)c1cc(-c2ccc(Br)cc2)on1,nt,79µM*,nt,nt,nt
NCC1O[C@@H](O[C@@H]2C(O)[C@H](O[C@H]3OC(CO)C(O)C(N)C3O)[C@@H](N)C[C@H]2N)C(N)C(O)C1O (stereo partly drawn),nt,0%,nt,nt,nt
COc1cc(OC)c(NC(=O)C2CCCN(c3ncnc4c3nc3n4CCCCC3)C2)cc1Cl (stereo not drawn),nt,0%,nt,nt,nt
CCCn1cc(S(=O)(=O)c2ccc(OC)cc2)c(=O)c2cc(F)c(N3CCCC(C)C3)cc21 (stereo not drawn),nt,10%,nt,nt,nt
COc1ccc(OCc2nnc(SCC(=O)Nc3ccccc3Cl)o2)cc1,-1,-3%,7%,-3%,-13%
CCc1c(C)sc(NC(=O)c2cc(CC(C)C)on2)c1C#N,-24,-23%,-17%,-1%,15µM*
C/C=C/C=C/C(=O)N1CC2(CC(c3cccc(NC(=O)CCCCC)c3)=NO2)C[C@H]1C(N)=O (stereo partly drawn),2,79µM*,2%,-9%,-29%
CCN1CCN(c2cc(N3CCN(C(=O)c4ccco4)CC3)c3c4c(onc24)-c2ccccc2C3=O)CC1,-14,-5%,6%,?,40%
Cc1ccc(CNC(=O)CSc2nc(N3CCCCC3)nc(N3CCCCC3)n2)cc1,7,-2%,4%,-6%,27µM*
CCc1cccc(C)c1NC(=O)Nc1csc2c1CCCC2,nt,6%,nt,nt,nt

# Screens: PubChem, National Center for Advancing Translational Sciences (NCATS)
